Screens from PubChem.
CHX counter = counter-screen for Shiga toxin inhibitors: cycloheximide protein synthesis inhibition | cell reporter, cycloheximide protein synthesis inhibition counterscreen | max response, % | 12% of 300,000 active; in the data active means max response mostly above about 13%, no sharp cut-off; inactive means mostly below about 14%; further: read at 38.3 µM for the half of the compounds with a filed dose; 0% is about no effect
Pf growth 96h = P. falciparum growth inhibition at 96 hours | P. falciparum luciferase reporter growth, 96 h | Potency, µM (top dose mostly 28.7 µM), for inactives: at the top dose activity change, negative = inhibition, most hits filed as inhibitors | 6.9% of 320,000 active | AID 504834; further: potency means the concentration at half of the fitted maximal effect; on the % scale 0 is the no-effect control and ±100 the full control effect
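P. falciparum expressing integrated firefly luciferase, in erythrocytes at 2% hematocrit, 0.05% parasitemia, incubated with compounds 96 h at 37 C, 5% CO2. Growth inhibition read as loss of luminescence; two-generation exposure targets delayed-death apicoplast inhibitors.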
SARS PLP yeast = SARS-CoV PLP inhibition in yeast | S. cerevisiae expressing SARS-CoV PLpro, growth rescue | Potency, µM (top dose mostly 32.9 µM), for inactives: at the highest dose activity, positive = growth rescue, actives largely listed as activators | 0.19% of 330,000 active; calls by dose curve; further: potency means the concentration at half of the fitted maximal effect; 0% is about no effect; nearly all actives have a fitted effect of over 55% in size
Shiga inhibitor = blocks Shiga toxin action in Vero cells. inhibition, % at 38.7 µM. Vero cells, Shiga toxin protein synthesis inhibition reporter. 9.2% of 290,000 active; in the data active means inhibition mostly above about 28%, no sharp cut-off; inactive means mostly below about 43%; further: 0% is about no effect
Pf growth 48h = inhibits P. falciparum growth in the first generation, 48 h; 5.9% of 310,000 active; P. falciparum luciferase growth in erythrocytes, 48 h; Potency, µM (top dose mostly 28.7 µM), for inactives: at the highest dose activity change, negative = inhibition, hits mostly inhibitors; further: potency means the concentration at half of the fitted maximal effect; on the % scale 0 is the no-effect control and ±100 the full control effect
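Luciferase-expressing P. falciparum in infected erythrocytes (2% hematocrit, 0.1% parasitemia final) in RPMI 1640/0.5% Albumax were exposed to compound for 48 hours at 37 C, 5% CO2; growth read as luminescence.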
NS1 inh = blocks influenza NS1 protein function; Potency, µM (top dose mostly 46.1 µM), for the others: top-dose activity, positive = more growth; 0.4% of 270,000 active; calls by dose curve; further: potency means the concentration at half of the fitted maximal effect; actives are rising curves; nearly all actives have a fitted effect of over 50% in size
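In this qHTS, NS1 from influenza A is expressed in budding yeast, where it slows growth. Cells are switched from glucose to 2% galactose medium (pH 6.0, -URA), treated with compound, and growth recovery is read at OD600.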
The depositor's hits bear a star; ? = inconclusive; / = no result given; [ ] = dose if it differs, or a comment. Most compounds without a hit are left out; they make up all but 21% or so of the library. Unless noted, the call rests on the fitted dose curve; in most records, active means well fitted inhibition curve with a large enough effect; inconclusive means small, poorly fitted or top-dose-only effect, or another doubt; inactive means no such curve, though single readings can be large or run the other way.

SMILES | CHX counter | Pf growth 96h | SARS PLP yeast | Shiga inhibitor | Pf growth 48h | NS1 inh
COc1ccc(-c2nn3c(-c4ccccc4)nnc3s2)cc1 | 10 | 5%[5.75 µM] | 0% | 28 | ? | -54%
Cc1nc2cc3nc(C)sc3cc2s1 | 36* | 122% | -9% | 109* | 151% | -34%
Cc1ccccc1CSc1nnc(C)n1N | -3 | ? | 0% | -1 | -7% | 4%
Cc1nc2c(cnn2-c2ccccc2Cl)c(=O)n1-c1ccc(N2CCC(C)CC2)cc1 | -3 | 9% | 7% | -11 | / | -1%
CCCOc1ccc(N2C(=O)CC(N(Cc3ccc(OC)cc3)C(=S)Nc3ccccc3)C2=O)cc1 (stereo not given) | 25* | ? | 13% | 30 | ? | 6%
CCN1CCN(C(=O)c2cc3cc4cc(OC)ccc4nc3s2)CC1 | 12* | / | 3% | 25* | 22% | -7%
COc1ccc(N=C2O/C(=C/c3sc(=S)n(CC4CCCO4)c3O)N=C2C#N)cc1 (stereo not given) | -2 | 15µM* | 0% | 3 | ? | 0%
COc1ccc(C(=O)N/N=C(/C)c2cccc(NC(=O)c3ccncc3)c2)cc1OC | 3 | ? | -1% | 2 | -2% | 9%
O=C(CSc1nc(Nc2ccccc2)nc(N2CCOCC2)n1)NC1CCCCC1 | -4 | 17% | 2% | -15 | 2% | 7%
Cc1ccc(SCc2nc3ccccc3[nH]2)cc1 | 45* | 36% | -8% | 130* | 65% | -50%
CC(C)NCC(O)COCCOc1ccc(Br)cc1 (stereo not given) | -2 | -17% | 3% | -3 | -10% | -9%
C=CCn1c(O)c(C(C)=Nc2cccc(C(F)(F)F)c2)c(=O)[nH]c1=O | -3 | 4% | 1% | -14 | 5% | 0%
O=C(Nc1cnc2ccccc2c1)c1ccncc1 | 73* | -5% | -9% | 183* | / | -15%
Cc1cc(NC(=O)CCC(=O)N(CC(=O)NCC2CCCO2)c2ccc3c(c2)OCCO3)no1 (stereo not given) | -1 | -16% | 7% | -1 | -31% | -2%
CC(=O)Nc1ccc(C(=O)OCC(=O)c2ccc(F)cc2)cc1 | 25* | -8% | 8% | 34* | 104% | 25%
Cc1[nH]n(-c2cccc([N+](=O)[O-])c2)c(=O)c1-c1ccccc1 | 8 | 13µM* | -3% | 34 | ? | /
CN(Cc1nc(-c2cccnc2)no1)S(=O)(=O)c1ccc(Br)cc1 | 0 | 8.3µM* | -20% | -2 | -8% | -7%
COc1ccc(C2(C)NC(=O)N(CC(=O)Nc3ccc4c(c3)OCO4)C2=O)cc1OC (stereo not given) | -3 | ? | -3% | 17 | -7% | 15%
Cc1ccc2ccc(S(=O)(=O)NCc3ccccn3)cc2c1 | 19 | 17% | -3% | 39* | 52% | -5%
O=[N+]([O-])c1cccnc1SCc1c(F)cccc1Cl | 1 | ? | -2% | -6 | 13µM* | 4%
CC(C)(C)c1ccc(S(=O)(=O)NCC(=O)Nc2ccc(-c3nc4ccccc4s3)cc2)cc1 | 38* | / | 1% | 123* | 29% | 6%
C/C(=N\Nc1ccc(C)c(Cl)c1)c1cccnc1 | 41* | -4% | -7% | 89* | ? | -52%
O=C(NCc1cc([N+](=O)[O-])ccc1O)c1cccnc1Sc1ccccc1 | -4 | 12µM* | -1% | -18 | ? | -10%
COc1cc(CN2CCC(C(=O)NCCC(C)C)CC2)ccc1OCc1ccccc1 | 25* | 26% | 1% | 101* | 3% | -6%
CCn1c(SCc2nc3ccccc3[nH]2)nnc1-c1ccc(OC)cc1 | -4 | -6% | 0% | -13 | -6% | -11%
SMILES | CHX counter | Pf growth 96h | SARS PLP yeast | Shiga inhibitor | Pf growth 48h | NS1 inh
CN(C)CCCNC(=O)C[C@H]1C[C@H](C(=O)N2CCOCC2)[C@@]2(CCC3CCCC3)c3[nH]c4cc(CCC(=O)N(C)C)ccc4c3CCN2C1=O | / | / | -8% | / | / | /
Cc1cc(C)cc(C(=O)Nc2ccncc2)c1 | 6 | -27% | -4% | -8 | ? | -38%
CCC1CCCCN1CCCNC(=O)c1ccc2c(c1)N(Cc1c(F)cccc1Cl)C(=O)CS2 (stereo not given) | -7 | ? | -4% | 1 | 13µM* | -7%
Cc1occc1C(=O)NNC(=S)NC(=O)COc1ccc(Cl)cc1Cl | 26* | 0% | 2% | 42 | 3% | 13%
CC1(c2nnc(Cc3ccccc3)o2)CC(c2cccc(F)c2)=NO1 (stereo not given) | / | 79% | -7% | / | 5% | /
CC1=C(C(=O)OC(C)C)C(c2ccccc2)NC(=O)N1C (stereo not given) | -2 | 9.3µM* | 0% | -23 | -4% | 21%
CN(C)c1oc(COc2ccc(F)cc2)nc1C#N | 6 | / | -27% | -5 | -2% | -3%
O=C(Cn1cnc2c(nnn2Cc2ccc(F)cc2)c1=O)N1CCN(c2ccccc2)CC1 | -1 | -5% | -1% | -14 | ? | -8%
CSCC[C@H](N)C(=O)N[C@@H](C)C(=O)NCC(=O)N[C@@H](CCCN=C(N)N)C(=O)N[C@@H](CO)C(=O)NCC(=O)N[C@@H](CC(=O)O)C(=O)N[C@@H](CO)C(=O)N[C@@H](CC(=O)O)C(=O)N[C@@H](CCC(=O)O)C(=O)N[C@@H](CC(=O)O)C(=O)N[C@@H](CC(C)C)C(=O)N[C@@H](CC(C)C)C(=O)N[C@@H](CCCCN)C(=O)N[C@@H](C)C(=O)N[C@H](C(=O)O)C(C)C | -8 | / | / | -10 | / | /
COc1cc(OC)c(C(=O)O/N=C(\N)c2ccc(C)cc2)cc1OC | 15* | 80% | -8% | 11 | ? | -2%
COc1ccc(C(=O)NC(C)c2cc(OC)c(OC)cc2Br)cc1 (stereo not given) | -1 | -3% | 2% | -16 | 30% | -20%
Cc1ccc(CN(C(=O)c2cc(=O)c3cc(C)cc(C)c3o2)C2CCS(=O)(=O)C2)cc1 (stereo not given) | -1 | 9.3µM* | -2% | -7 | 3.3µM* | -5%
CNc1ccc(C(=O)N2CCN(S(=O)(=O)c3ccc4c(c3)OCCCO4)CC2)cc1[N+](=O)[O-] | -2 | 12µM* | -5% | -5 | ? | -25%
CNCC(O)CN(c1ccccc1)c1ccccc1 (stereo not given) | -1 | 57% | -2% | -5 | ? | 0%
Cc1ccc(NC(=O)c2cncc(Br)c2)cc1S(=O)(=O)N(C)C | 38* | 12% | 17% | 99* | 84% | 20%
CCSc1nnc(NC(=O)CCc2ccccc2)s1 | -1 | 121% | 5% | -14 | / | -6%
CC(=O)N/C(=C\c1ccccc1)C(=O)OC(C)C(=O)c1ccccc1 (stereo not given) | / | 30% | 1% | / | 2% | /
Nc1c(C(=O)Nc2ccccc2)c2nc3ccccc3nc2n1-c1ccc(O)cc1 | -2 | -19% | -2% | 13 | 13µM* | -1%
Cn1c2ccccc2c(=O)c2c(=O)n(-c3ccccc3)c(-c3ccc(C(C)(C)C)cc3)nc21 | 14 | 2.6µM* | 0% | 30 | 1.9µM* | 3%
Cc1ccc(NC(=O)c2sccc2C)cc1S(=O)(=O)N(C)C | 28* | 31% | -17% | 46 | 49% | -12%
Cn1nnc2cc(NC(=O)NCc3ccc4c(c3)OCO4)ccc21 | 9 | -1% | 12% | 14 | 12% | -6%[9.22 µM]
COc1ccc(NC(=O)CCNS(=O)(=O)c2ccc3c(c2)CC(C)N3C(=O)C2CC2)cc1 (stereo not given) | 15 | ? | -6% | 10 | ? | -1%
Clc1ccc(C2[C@H]3CN(Cc4ccc(-c5ccccc5)cc4)[C@H](c4ccccc4)C34CC2(c2ccccc2)C4)cn1 (stereo not given in full) | 0 | -24% | -2% | 14 | ? | 3%
Cc1ccc(NC(=O)CCC(=O)OCC(=O)c2ccc(Oc3ccc([N+](=O)[O-])cc3)cc2)cc1 | -3 | -23% | -22% | -5 | -5% | 13%
